High-throughput results (PubChem BioAssay)
Sampled rows, rich in hits. Any-hit rate of the full collection: about 5.3%.
HIF act = HIF pathway transcriptional activation; U2OS HRE-luciferase reporter, luminescence; normalized: DMSO 0%, desferrioxamine 100%; activation, % at 7.5 µM (by protocol); actives 0.32% (n = 300,000); AID 1910;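 active means mean activation of at least 10% of the iron chelator positive control signal, with at least half of replicates also reaching 10%; inconclusive means mean and replicate majority disagree about reaching 10%; inactive means mean and most replicates under 10%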
Mot1-301 SUMO = inhibitors of SUMOylation pathway: yeast Mot1-301 growth rescue; S. cerevisiae Mot1-301 growth rescue, ATP luminescence, 38.5C; percent above DMSO median, 100 means doubled; growth rescue, % at 18.8 µM; actives 1% (n = 320,000); AID 2716;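 active means every valid replicate shows activation above 250% relative to neutral control wells; inactive means the rest, any valid replicate at or below 250%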;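 further: OY570 slx delta 5 strain wells were the positive control but not used for scaling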
PfM18AAP inh = PfM18AAP enzyme inhibition; recombinant PfM18AAP, H-Glu-NHMec fluorogenic cleavage; actives 1.2% (n = 290,000); inhibition, % at 7.35 µM;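 active means inhibition above the campaign mean inhibition over all tested compounds plus 3 SD, cut at about 28% in these data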;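 further: 0% = plate median of test compound wells and 100% = 2 mM ZnCl2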
ALR H2O2 inh = inhibitors of human sulfhydryl oxidase ALR; P55789; purified ALR, DTT oxidation, H2O2 HRP-luminol luminescence; inhibition, % (no concentration beside the values); actives 3.8% (n = 290,000);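 active means mean replicate inhibition above about 79%, with every replicate also reaching it, limit read from the data; inconclusive means only one of the two criteria met; inactive means mean below limit and not every replicate reaching it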
Target sequence (P55789 whole entry, looked up): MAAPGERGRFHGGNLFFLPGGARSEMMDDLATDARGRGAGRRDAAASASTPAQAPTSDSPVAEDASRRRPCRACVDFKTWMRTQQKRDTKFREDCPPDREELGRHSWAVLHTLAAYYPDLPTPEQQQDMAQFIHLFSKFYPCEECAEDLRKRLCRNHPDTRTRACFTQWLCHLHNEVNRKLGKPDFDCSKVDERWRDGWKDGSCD
Starred values were filed as active, the others as inactive; ? = inconclusive; . = no result given.

SMILES	HIF act	Mot1-301 SUMO	PfM18AAP inh	ALR H2O2 inh
Cc1ccc(-c2cc(C(F)F)n3ncc(C(=O)N4CCCCC4c4cccnc4)c3n2)cc1 (configuration not stated)	-1	548*	-4	-9
CCOC(=O)C1=C(c2ccccc2)NC(=O)NC1c1ccc(O)c(OCC)c1 (configuration not stated)	-1	10	6	19
C#Cc1ccc([C@H]2C=C(C(=O)O)O[C@@H](OCCCCO)C2)cc1	1	-10	.	17
COc1ccc(C=O)cc1OC(=O)N1CCOCC1	0	22	-4	7
CNC(=O)c1csc(-c2ccc(C)cc2)n1	3	-7	-13	99*
CC(C)c1nnc(NC(=O)CCC(=O)NC2CC2)s1	18*	-12	-12	-6
CCn1c(CSCc2ccccc2)n[nH]c1=S	0	1	7	0
Cc1ccc(NC(=O)CSCc2ccc(F)cc2)cc1	3	9	5	93*
CCCCSc1nc(O)cc(=O)n1CC	0	-17	1	-5
Cc1ccc(C(=O)N2CCN=C2SCc2ccc([N+](=O)[O-])cc2)cc1C	0	94	3	99*
Cc1cnc(C(=O)NCC(c2ccccc2)c2ccccc2)cn1	0	164	-5	-2
CC(=O)Nc1ccc(-c2csc(Nc3ccccn3)n2)cc1	3	0	-1	6
Cc1nnc(SCc2cccc([N+](=O)[O-])c2)[nH]c1=O	0	11	8	99*
COC(=O)CN=Cc1c(C)[nH]n(-c2ccccc2)c1=O	0	-16	-16	2
Cc1sc2nc(CSCC(=O)Nc3ccc(C(=O)N(C)C)cc3)[nH]c(=O)c2c1C	.	8	.	99*
CC(C)CC1Nc2ccc(C(=O)NCCCN3CCCCC3C)cc2NC1=O (configuration not stated)	0	10	23	-2
COc1cccc(/C=C2/SC(=O)N(CC(=O)N3CCc4ccccc4C3)C2=O)c1OCC(=O)O	0	-8	16	98*
CC(=O)Nc1cccc(NC(=O)CSc2nc(=O)n(Cc3ccncc3)c3c2CCC3)c1	0	-8	.	99*
C=CCN1C(=O)c2ccc(C(=O)N3CCN(S(=O)(=O)c4cccc([N+](=O)[O-])c4)CC3)cc2C1=O	.	-7	.	-8
COC(=O)n1c(=O)oc2ccc(S(=O)(=O)N3CCCCC3)cc21	0	43	5	21
O=C(NC1CC1)c1cc(-c2ccccn2)nc2ccccc12	-1	40	5	4
CCOC(=O)N1CCN(S(=O)(=O)c2ccc(C(=O)NNc3nc4ccc(Cl)cc4s3)cc2)CC1	0	-9	7	98*
COc1ccc(NC(=O)CSc2nc(NS(=O)(=O)c3ccccc3)cc(=O)[nH]2)cc1	3	7	-4	100*
COC(=O)CSc1[nH]c(=O)cc(C)c1C#N	0	-13	4	-16
CC(=O)Nc1sc(N/N=C\c2cccc(Cl)c2)nc1-c1cccs1	0	-13	14	-3
SMILES	HIF act	Mot1-301 SUMO	PfM18AAP inh	ALR H2O2 inh
CN1c2ccc([N+](=O)[O-])cc2N(C)C1(C)c1ccccc1 (configuration not stated)	-12	65	7	99*
NC(=O)c1ccccc1OCC(=O)N1CCc2ccccc2C1	0	-17	11	-7
Cn1cccc1/C=N/N1CCN(c2ccccc2)CC1	0	9	1	94*
CN(C)c1ccc(NC(=S)NCC2CCCO2)cc1 (configuration not stated)	0	8	-2	99*
C=CCn1c(=N)n(CC(=O)OCC)c2ccccc21	.	5	3	99*
O=C(NCCOc1ccc(Cl)cc1)C1CC(=O)N(c2ccc3c(c2)OCCO3)C1 (configuration not stated)	.	-6	.	.
Cc1ccnc(Nc2nc(-c3ccc(O)cc3O)cs2)c1	3	-13	15	99*
CCOC(=O)Cn1cncc1-c1ccc([N+](=O)[O-])cc1	2	3	1	97*
CCOC(=O)C1C(=O)CC(C)(O)C(C(=O)OCC)C1c1ccc(F)cc1 (configuration not stated)	0	-5	7	-3
COc1ccc(C2SCC(=O)N2c2ccc(OC)cc2)cc1 (configuration not stated)	0	310	2	41
O=C(COC(=O)c1cc(S(=O)(=O)NCc2ccccc2)ccc1O)c1cc2ccccc2o1	0	-21	-8	-23
COC(=O)C(C)N1C(=O)S/C(=C\c2ccc(-c3ccc(C(=O)O)cc3C)o2)C1=O (configuration not stated)	3	0	3	98*
CCN(c1ccc(OC)cc1)S(=O)(=O)c1nnc(NC(=O)COc2ccccc2)s1	0	23	4	-5
COc1c(Cl)cc(Cl)cc1CNc1ccc(S(N)(=O)=O)cc1	-1	327*	0	-23
O=c1[nH]cnc2ncc(-c3ccc(O)cc3)nc12	0	3	.	100*
COc1ccc(-c2nc(CCl)cs2)cc1	1	-27	-9	.
CC(C)c1ccc(NC(=O)Cc2c(C(=O)O)n(C)c3ccccc23)cc1	1	-7	-1	97*
Cn1c(Cc2csc(N)n2)nnc1SCC(=O)NCc1ccccc1	0	132	-2	-4
O=C(O)c1ccc(N/N=C/c2cn(Cc3ccc(F)cc3)c3ccccc23)cc1	1	-10	14	99*
CCS(=O)(=O)N1CCCC(C(=O)NCCN(C)Cc2ccccc2)C1 (configuration not stated)	0	5	7	-3
N#CCOC(=O)c1c2c(nc3ccccc13)CCC2	-1	-7	5	-7
CCCN(CCC)CCCNC(=O)CS(=O)Cc1nc(-c2ccc(OC)c(OC)c2)oc1C (configuration not stated)	0	13	-5	100*
O=C(NCCCN1CCOCC1)c1ccccc1N1C(=O)[C@@H]2Cc3c([nH]c4ccccc34)C(c3ccc(F)cc3)N2C1=O (some centres not stated)	0	-8	6	22
CC(=O)Nc1ccc(SCC(=O)c2cc(C)n(Cc3cccs3)c2C)cc1	-1	10	22	-11
O=c1cc(N2CCOCC2)cnn1-c1ccccc1	2	-14	1	-7
SMILES	HIF act	Mot1-301 SUMO	PfM18AAP inh	ALR H2O2 inh
COc1cc2c(cc1NC(=O)CSc1cccc[n+]1[O-])oc1ccccc12	1	-19	2	96*
COc1ccc(N2C(=O)CSC2c2ccncc2)cc1 (configuration not stated)	0	13	3	99*
CC(NS(C)(=O)=O)C(c1cccs1)N1CCN(c2ccc(F)cc2)CC1 (configuration not stated)	-1	33	-6	98*
COc1cc(/C=N/NC(=O)CCc2ccccc2)ccc1O	-1	9	-2	99*
CCc1ccc(-c2nc(CS(=O)CC(=O)NCc3ccc4c(c3)OCO4)c(C)o2)cc1 (configuration not stated)	0	-10	11	99*
Cc1ccc(C(=O)NCC(=O)N(C)CC(=O)Nc2ccccc2Br)s1	.	-18	.	-5
COc1ccc(Cl)cc1NC(=O)CC1S/C(=N/N=C2CCCCCC2)NC1=O (configuration not stated)	0	-6	-13	-4
